# Like-named read-outs stand apart in the source and are kept apart here.
# How the values were obtained:
# Set-up in all cases: species or system human, MV4-11 + K-562 + COLO205 + SK-N-BE2 + OVCAR-8
# [1] = test system: ATM; settings: read-out: apparent Kd, n = 1
# [2] = test system: CDC42BPG; settings: read-out: apparent Kd; compound concentrations: 100 nM and 1000 nM (sheet 'Samples'), CATDS: 9.9527078318265502E-2; n = 1
# [3] = test system: DCTPP1; settings: read-out: apparent Kd; compound concentrations: 100 nM and 1000 nM (sheet 'Samples'), CATDS: 8.8490675480642905E-2; n = 1
# [4] = test system: DDR2; settings: read-out: apparent Kd; compound concentrations: 100 nM and 1000 nM (sheet 'Samples'), CATDS: 8.0656162840652496E-2; n = 1
# [5] = test system: FLT3; settings: read-out: apparent Kd; compound concentrations: 100 nM and 1000 nM (sheet 'Samples'), CATDS: 8.7421379442902306E-2; n = 1
# [6] = test system: IRAK4; settings: read-out: apparent Kd; compound concentrations: 100 nM and 1000 nM (sheet 'Samples'), CATDS: 7.99000406569913E-2; n = 1
# [7] = test system: MYLK3; settings: read-out: apparent Kd; compound concentrations: 100 nM and 1000 nM (sheet 'Samples'), CATDS: 0.35041871443296002; n = 1
# [8] = test system: PIM2; settings: read-out: apparent Kd; compound concentrations: 100 nM and 1000 nM (sheet 'Samples'), CATDS: 8.1354023438197698E-2; n = 1
# [9] = test system: PRKAG1; settings: read-out: apparent Kd; compound concentrations: 100 nM and 1000 nM (sheet 'Samples'), CATDS: 8.6524001120503097E-2; n = 1
# [10] = test system: TNIK; settings: read-out: apparent Kd; compound concentrations: 100 nM and 1000 nM (sheet 'Samples'), CATDS: 9.2286016750468006E-2; n = 1
# [11] = test system: CDC42; settings: read-out: apparent Kd; compound concentrations: 100 nM and 1000 nM (sheet 'Samples'), CATDS: 0.120707875604042; n = 1
# [12] = test system: MTOR; settings: read-out: apparent Kd; compound concentrations: 100 nM and 1000 nM (sheet 'Samples'), CATDS: 0.13183909981737599; n = 1
# [13] = test system: PIK3CA; settings: read-out: apparent Kd; compound concentrations: 100 nM and 1000 nM (sheet 'Samples'), CATDS: 0.214179011469951; n = 1
# [14] = test system: PIK3CD; settings: read-out: apparent Kd; compound concentrations: 100 nM and 1000 nM (sheet 'Samples'), CATDS: 0.39108548114929897; n = 1
# [15] = test system: PKN3; settings: read-out: apparent Kd; compound concentrations: 100 nM and 1000 nM (sheet 'Samples'), CATDS: 0.11684999356733999; n = 1
# [16] = test system: PIK3C3; settings: read-out: apparent Kd; compound concentrations:100 nM and 1000 nM (sheet 'Samples'); n = 1
# [17] = test system: AP1G1; settings: read-out: apparent Kd; compound concentrations:100 nM and 1000 nM (sheet 'Samples'); n = 1
# [18] = test system: AKT2; settings: read-out: apparent Kd, compound concentrations: 100 nM and 1000 nM (sheet 'Samples'), n = 1
# [19] = test system: MAP2K2; settings: read-out: apparent Kd; compound concentrations: 100 nM and 1000 nM (sheet 'Samples'), CATDS: 0.187838411723944; n = 1
# [20] = test system: PLK1; settings: read-out: apparent Kd; compound concentrations: 100 nM and 1000 nM (sheet 'Samples'), CATDS: 0.29940463058405897; n = 1
# [21] = test system: RIOK2; settings: read-out: apparent Kd; compound concentrations: 100 nM and 1000 nM (sheet 'Samples'), CATDS: 0.18243724402643599; n = 1
# [22] = test system: STK26; settings: read-out: apparent Kd; compound concentrations: 100 nM and 1000 nM (sheet 'Samples'), CATDS: 0.193816418498372; n = 1
# [23] = test system: MAP2K3; settings: read-out: apparent Kd; compound concentrations: 100 nM and 1000 nM (sheet 'Samples'), CATDS: 0.58030400025916395; n = 1
# [24] = compound concentrations:100 nM and 1000 nM (sheet 'Samples')
compound,measurement,setting,value
NS(=O)(=O)c1cccc(N/C=C2\C(=O)Nc3ccccc32)c1 [GW275616X],potency estimated from few doses,"[1]; compound concentrations: 100 nM and 1000 nM (sheet 'Samples'), CATDS: 0.21008347624398099",294 nM
same,potency estimated from few doses,[2],1200 nM
same,potency estimated from few doses,[3],1600 nM
same,potency estimated from few doses,[4],2060 nM
same,potency estimated from few doses,[5],1650 nM
same,potency estimated from few doses,[6],2110 nM
same,potency estimated from few doses,[7],137 nM
same,potency estimated from few doses,[8],2010 nM
same,potency estimated from few doses,[9],1690 nM
same,potency estimated from few doses,[10],1440 nM
COC(=O)Nc1nc2ccc(Oc3ccc(NC(=O)Nc4cc(C(F)(F)F)ccc4F)cc3)cc2s1.Cl [GW693917A],potency estimated from few doses,[1]; [24],222 nM
Fc1ccc(-c2c(-c3ccncc3)nc3n2CCS3)cc1 [SKF-86055],potency estimated from few doses,"[1]; compound concentrations: 100 nM and 1000 nM (sheet 'Samples'), CATDS: 0.230066198267698",174 nM
same,potency estimated from few doses,[11],940 nM
same,potency estimated from few doses,[12],688 nM
same,potency estimated from few doses,[13],201 nM
same,potency estimated from few doses,[14],71.3 nM
same,potency estimated from few doses,[15],1070 nM
Cc1cn2c(=O)cc(N3CCOCC3)nc2n1Cc1cccc(Cl)c1Cl [GSK2334006A],potency estimated from few doses,[1]; [24],280 nM
same,potency estimated from few doses,[16],61.5 nM
COc1cccc(OC)c1C(=O)Nc1cccc(-c2nn3ccccc3c2-c2ccnc(Nc3cccc(F)c3)n2)c1 [GSK361065A],potency estimated from few doses,[17],895 nM
C[C@@H](Oc1cc(-n2cnc3ccc(NC(=O)NC(C)(C)C)cc32)sc1C(N)=O)c1ccccc1Cl [GSK346294A],potency estimated from few doses,[18]; CATDS: 0.175578596413346,2320 nM
same,potency estimated from few doses,[19],1980 nM
same,potency estimated from few doses,[20],851 nM
same,potency estimated from few doses,[21],2120 nM
same,potency estimated from few doses,[22],1850 nM
O=C1NC(=O)C(N2CCc3ccccc32)=C1c1ccc(Cl)cc1 [SB-333612],potency estimated from few doses,"[1]; compound concentrations: 100 nM and 1000 nM (sheet 'Samples'), CATDS: 1",265 nM
Nc1c(C(=O)c2ccc(C#CCN3CCOCC3)cc2)cnn1-c1ccc(F)cc1 [RO1153136-000],potency estimated from few doses,[18]; CATDS: 0.43921962783060797,2590 nM
same,potency estimated from few doses,[23],1470 nM

# Reference: article PMC11062922 (Nature Chemical Biology, 2023)
